HIF-2a inh: inhibitors of HIF-2a; 786-0 RCC cells HIF-2a reporter, luciferase luminescence, overnight; inhibition, % at 18.8 µM; actives 0.72% (n = 360,000); AID 624352;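 active = inhibition of the luminescence signal of 40% or more relative to plate controls, in a single-dose primary screen at 18.75 µM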
Peg3 prom inh: Peg3 promoter activity inhibition. inhibition, % at 20 µM. HeLa PEG-Prom luciferase reporter, luminescence, overnight. actives 1.7% (n = 360,000);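 active = inhibition of at least 50% at 20 µM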
KKLEB tox: reduces viability of KKLEB cystic fibrosis airway cells | KKLEB CF airway cells viability, ATPlite luminescence, overnight; active compounds read low; cells stimulated with P. aeruginosa culture filtrate | activity change (cytotoxicity), % at 5 µM | actives 0.36% (n = 360,000);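 active = corrected activity change at or below -50% at 5 µM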
CF NFkB inh: cystic fibrosis NF-kB activation inhibition. actives 0.86% (n = 360,000). KKLEB NF-kB-GFP reporter, PAF-induced, GFP fluorescence overnight. inhibition, % at 5 µM;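 active = at least 50% inhibition at 5 µM, scaled per plate between neutral and stimulator controls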;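 note: PAF is a Pseudomonas aeruginosa culture filtrate used as stimulus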
B2AR ag: activates human beta-2 adrenergic receptor causing internalization; P07550; Am2.2-beta2AR cells, FAP receptor internalization, flow cytometry; response, % (no concentration beside the values); actives 0.43% (n = 340,000);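 active = response above a set limit, near 3 SD of response in nonfluorescent compounds, cut at about 42% in these data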
Target sequence (P07550 whole entry, looked up): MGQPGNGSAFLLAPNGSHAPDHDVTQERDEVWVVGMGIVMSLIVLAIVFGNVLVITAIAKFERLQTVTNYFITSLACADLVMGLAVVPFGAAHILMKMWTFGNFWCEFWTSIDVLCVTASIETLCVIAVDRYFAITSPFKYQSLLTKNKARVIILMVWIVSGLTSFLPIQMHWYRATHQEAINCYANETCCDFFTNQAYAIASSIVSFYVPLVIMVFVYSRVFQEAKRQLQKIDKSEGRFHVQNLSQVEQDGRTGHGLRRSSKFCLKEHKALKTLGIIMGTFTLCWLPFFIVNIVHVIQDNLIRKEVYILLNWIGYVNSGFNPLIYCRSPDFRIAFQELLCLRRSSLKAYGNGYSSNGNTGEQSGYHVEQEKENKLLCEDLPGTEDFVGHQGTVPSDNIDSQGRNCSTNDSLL
TRPM1 prom inh: inhibitors of MITF-driven TRPM1 promoter in melanoma cells; actives 0.83% (n = 330,000); SK-MEL-5 TRPM1 promoter luciferase, 24 h; inhibition, % at 12.5 µM;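 active = mean inhibition across replicates of 60% or more, whatever share of single replicates reaches that level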
CF NFkB conf: confirmation of cystic fibrosis induced NF-kB inhibitors. shares compounds with CF NFkB inh. KKLEB CF airway cells, PAF-induced NF-kB-GFP fluorescence, overnight. inhibition, % at 5 µM. actives 64% (n = 1,300). AID 602472; in the data active = inhibition above about 40%;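 note: stimulus PAF is a Pseudomonas aeruginosa filtrate and not platelet activating factor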
Numbers stand for hits; - = inactive; . = no result shown. Hits are enriched below; roughly 2.8% of the tested compounds scored in any of these assays.

SMILES	HIF-2a inh	Peg3 prom inh	KKLEB tox	CF NFkB inh	B2AR ag	TRPM1 prom inh	CF NFkB conf
COc1ccc(N(CCCN2C(=O)c3cccc4cccc(c34)C2=O)C(=O)c2cccc(OC)c2)cc1	-	-	-	-	-	-	.
CCc1nc2ccc(C(=O)Nc3cc(-c4ccccc4)ccc3OC)cn2c1N(CC)Cc1cccc(Br)c1	-	-	-	-	.	.	.
Cc1ccc(/C=[N+](\[O-])c2ccc(N(C)C)cc2)c2nsnc12	-	-	-	68.5	-	-	-
CCC(C)(C)NC(=O)C(c1ccc(F)cc1)N(Cc1ccc(OC)cc1)C(=O)c1cnccn1 (stereo not drawn)	-	-	-	-	-	-	.
CCCCCc1cc(O)c2c(C)cc(=O)oc2c1	-	-	-	74.5	-	-	80.4
Cc1ccc2occ(/C=N/NC(=O)c3ccccc3Br)c(=O)c2c1	-	-	-	57.2	-	-	57.1
C[C@@H]1CN([C@H](C)CO)C(=O)c2cc(NC(=O)Nc3ccc(C(F)(F)F)cc3)ccc2O[C@H]1CN(C)S(=O)(=O)c1ccccc1	-	-	-	57	-	-	57
CCN(CC(=O)Nc1ccc2c(c1)CCC2)Cc1nc2ccccc2c(=O)[nH]1	-	-	-	-	-	-	.
Cc1cc2c(c(=O)n1Cc1cccnc1)C(Cc1ccccc1)C(C#N)=C(N)O2 (stereo not drawn)	-	-	-	58	-	-	-
CC(=O)[C@@]1(O)CC[C@H]2[C@@H]3C[C@H](C)C4=CC(=O)CC[C@]4(C)[C@H]3CC[C@@]21C	-	-	-	53.9	-	-	-
CC1CCc2c(sc3ncnc(N4CCOCC4)c23)C1 (stereo not drawn)	-	-	-	66.2	-	-	62.8
COCCNc1nc(NCC2CCCCC2)c2sc(-c3ccccc3)cc2n1	-	-	-	-	.	.	.
c1ccc(-c2sc3ccccc3c2-c2ccc(OCCN3CCCC3)cc2)cc1	-	93	-	52	68	-	-
CC[C@@H]1Cc2[nH][nH]c(=O)c2[C@@H](c2ccc(Cl)cc2)O1	-	.	.	.	.	.	.
COc1ccc(C(=O)N[C@H](C(=O)Nc2nc3ccccc3[nH]2)C(C)C)cc1	-	-	-	54.8	-	-	77.7
CCOc1cc(/C=N\NC(=O)c2ccc(NC(=O)CC)cc2)ccc1OC(=O)c1ccccc1	-	70.8	-	51.3	-	-	-
Cc1cc(-c2nc3cc(F)ccc3s2)ccc1N	-	-	-	-	-	-	.
CC1Sc2ccc(C#N)cc2N(Cc2cccc(C(F)(F)F)c2)C1=O (stereo not drawn)	-	-	-	-	.	.	.
Cc1cccc(C(=O)N2[C@@H](C(C)C)COc3cc(Br)ccc3S2(=O)=O)c1	-	57.1	-	60.8	-	-	58.8
COc1ccc(-c2csc(NC3OC(=O)c4c3ccc(OC)c4OC)n2)cc1OC (stereo not drawn)	-	60	-	77	-	-	87
COC(=O)c1c(C)n(-c2ccc(OC)cc2)c2ccc(O)cc12	-	-	-	58	-	.	84
Cc1ccc(-c2ccc(CN3C(C)C(=O)N(Cc4cn(CC5CCCCC5)nn4)CCS3(=O)=O)cc2)cc1 (stereo not drawn)	-	-	-	75.6	.	.	-
N#CC(C#N)=C1SC(=Nc2ccccc2)C(=Nc2ccccc2)N1c1ccccc1	-	88.8	-	67.4	-	-	78.8
Oc1ccccc1C1CC(c2cccs2)=NC(c2ccc(Cl)cc2)N1 (stereo not drawn)	-	-	-	64.7	-	-	-
COc1ccc2nc3n(c(=O)c2c1)-c1ncccc1C(=O)NC3C (stereo not drawn)	-	-	-	-	.	.	.
SMILES	HIF-2a inh	Peg3 prom inh	KKLEB tox	CF NFkB inh	B2AR ag	TRPM1 prom inh	CF NFkB conf
COc1ccccc1CNc1nc(Oc2cccc(F)c2)c2sccc2n1	-	-	-	-	.	.	.
Cc1ccc(S(=O)(=O)N2C[C@@H]3[C@H]4CC[C@H](C4)[C@@H]3[C@@H](C)[C@@H]2c2cn(Cc3ccccc3)c3ccc(F)cc23)cc1	-	-	-	-	-	-	.
CCOC(=O)c1[nH]c2c(c1C)C(=O)CC(c1ccco1)C2 (stereo not drawn)	-	-	-	57	-	-	80
COc1ccc(-c2cc(C(=O)N3CCN(c4ccccc4O)CC3)c3ccccc3n2)cc1	-	-	-	-	-	.	.
CCSCCCn1[nH]c2ccccc2c1=O	-	-	-	-	.	.	.
CC1C(=O)N(Cc2cn(Cc3ccco3)nn2)CCS(=O)(=O)N1Cc1ccc(-c2ccc(Cl)c(Cl)c2)cc1 (stereo not drawn)	-	-	-	65.3	.	.	-
CCOC(=O)c1c(NC(N)=O)sc(C)c1C	-	-	-	-	-	-	.
C(=C\c1ccccc1)/CN1CCN(C(c2cc3ccccc3o2)c2nnnn2C2CCCCC2)CC1 (stereo not drawn)	-	-	-	-	.	.	.
Cc1ccccc1N1CCN(CCCN2C(=O)CC(=C(c3ccccc3)c3ccccc3)C2=O)CC1	-	-	-	-	-	-	.
CC1(C)CC(=O)C(C2C3=C(CC(C)(C)CC3=O)Oc3ccccc32)C(=O)C1 (stereo not drawn)	-	-	-	-	-	-	.
Cc1nn(-c2cccc(Cl)c2)c2nc(C(F)(F)F)[nH]c(=O)c12	-	-	-	54	-	-	44
Cc1cccc(CN2[C@H](CO)C=CS2(=O)=O)c1	-	-	-	-	.	.	.
CCOC(=O)/C=C/C(=O)Nc1cc(S(=O)(=O)Nc2ccc(OC)cc2)ccc1N1CCOCC1	-	-	-	63.3	-	-	-
O=C(Nc1ccc(Br)cn1)c1cccc(-c2cc3ccccc3oc2=O)c1	-	-	-	-	-	-	.
COc1cccc(-c2cc(NC=O)c3ncc(-c4cccc(C(=O)N(C)C)c4)n3c2)c1	-	-	-	-	.	.	.
CC(=O)Nc1cccc(-c2ccnc3c2CC(C)(C(=O)Nc2ccc(Cl)cc2)O3)c1 (stereo not drawn)	-	-	-	-	.	.	.
OC(c1cccc(Cl)c1)c1nc(-c2ccc(F)c(Cl)c2)cs1 (stereo not drawn)	-	-	-	-	.	.	.
CC(C)(C)N1C(=O)c2ccccc2NC(=O)C1C(=O)Nc1ccc(N2CCOCC2)cc1 (stereo not drawn)	-	.	.	.	.	.	.
O=C(N/N=C/c1ccccn1)c1cc(C2CC2)nc2ccccc12	-	-	-	-	-	-	.
NC(=O)c1nsc(C(=O)N(c2ccccc2)C(C(=O)NCc2ccc(F)cc2)c2ccc(O)cc2)c1N (stereo not drawn)	-	55.1	-	52.0	-	-	74.3
COc1ccc2c(c1)c(C(C)=O)c(C)n2-c1ccc(C(C)=O)cc1	-	-	-	64	-	-	74
N#C/C(=C/c1ccc(CNC(=O)C(=O)Nc2cc(Cl)cc(Cl)c2)o1)C(=O)NCc1cccnc1	-	91.7	-	54.2	-	-	44.8
CCOC(=O)C1(C)CCN1C(=O)c1cc(-c2ccc(Cl)cc2)oc1C (stereo not drawn)	-	-	-	-	.	.	.
COc1ccc(-c2cnc3c(NC=O)cc(-c4ccccc4OC)cn23)cc1OC	-	-	-	65	.	.	91
